The target of assay [1] is Cell division control protein 42 homolog (Homo sapiens) (UniProt P60953). As to the kind of experiment: inhibition of fluorescent GTP binding to constitutively active Cdc42 – biochemical, multiplex bead flow cytometry, Bodipy-FL-GTP, dose response (AID 1333;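 active means fitted half-maximal concentration within the tested dose range, moderate curve steepness, a statistically real signal drop, and little compound fluorescence or tag-binding interference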). For orientation: Flow cytometry measures light scatter and fluorescence of single cells or particles in a stream.
Assay [2] shares this target. As to the kind of experiment: inhibition of fluorescent GTP binding to wildtype Cdc42 – biochemical, multiplex bead flow cytometry, Bodipy-FL-GTP, dose response (AID 1334;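 active means fitted half-maximal concentration within the tested range, moderate curve steepness, significant signal drop, and little compound fluorescence or bead-linkage interference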). To be noted: bead-based flow cytometry, Bodipy-FL-GTP binding to GST-Cdc42; at 100 µM (top of the series) unless noted.
Assay [3] deals with GTPase HRas (Homo sapiens) (UniProt P01112). Nature of the assay: Ras wt fluorescent GTP loading blockade – biochemical, wildtype, multiplex bead flow cytometry, dose response (AID 1335). Conditions: bead-based flow cytometry, Bodipy-GTP binding to GST-Ras; at 100 µM (top of the series) unless noted.
Assay [4] concerns Ras-related protein Rab-7a (dog), GTP binding. As to the kind of experiment: blockers of fluorescent GTP binding to Rab7 – biochemical, wildtype, multiplex bead flow cytometry, dose response (AID 1336; call rule not given here).
Assay [5] concerns the target Ras-related C3 botulinum toxin substrate 1 (Homo sapiens) (UniProt P63000). As to the kind of experiment: inhibition of wildtype Rac1 nucleotide loading – biochemical, multiplex bead flow cytometry, dose response (AID 1340;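 active means dose curve with midpoint inside tested range, moderate steepness, plateau gap beyond fit error, low compound glow and bead-link interference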). To be noted: GST-Rac1 beads, Bodipy-FL-GTP binding; at 100 µM (top of the series) unless noted.
Assay [6] deals with GTPase HRas (Homo sapiens) (UniProt P01112). As to the kind of experiment: blockade of GTP loading onto mutant Ras – biochemical, activated mutant, multiplex bead flow cytometry, dose response (AID 1341;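 active means dose-response curve with midpoint inside the tested range, moderate steepness, significant amplitude and little compound fluorescence or bead-attachment interference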;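 further: GST-tagged constitutively activated Ras mutant immobilized on beads and multiplexed with other GTPases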).
Assay [7] is described as follows: hit retest on RPL19A-GFP reporter strain – cell-based, S. cerevisiae, flow cytometry, cherry picks, mother/daughter gates, confirmation (AID 2270;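 active means GFP response below 50% of the DMSO control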). To be noted: 3 h, at 10 µM, stronger effect = lower value, 100 = same GFP as DMSO wells.
A short description of assay [8]: yeast TOR pathway reporter LAP4-GFP change – cell-based, cherry picks, flow cytometry, mother/daughter gates, confirmation (AID 2271;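 active means GFP response above 150% of the DMSO control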;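 further: ratio of sample to DMSO plate mean so 100% equals DMSO level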). To be noted: S. cerevisiae LAP4-GFP strain, 3 h, at 10 µM, stronger effect = higher value, 100 means same as DMSO control.
Assay [9] can be described thus: TOR pathway reporter MEP2-GFP, retest of hits – S. cerevisiae, flow cytometry GFP, cherry picks, confirmation (AID 2272;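 active means GFP response above 150% of the DMSO control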;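 further: ratio of well signal to plate DMSO mean so 100% equals DMSO level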). Conditions: S. cerevisiae MEP2-GFP strain, 3 h, at 10 µM, stronger effect = higher value.
A short description of assay [10]: yeast AGP1-GFP fluorescence change, single-dose – cell-based, flow cytometry, S. cerevisiae, cherry picks, confirmation (AID 2273;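 active means GFP response above 150% of the DMSO level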;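 further: median GFP channel fluorescence over the whole cell population gate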). Conditions: S. cerevisiae AGP1-GFP strain, 3 h, at 10 µM.
Assay [11] is described as follows: TOR pathway CIT2 reporter hit retest – S. cerevisiae, GFP fusion, cherry picks, mother/daughter gates, confirmation (AID 2274;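 active means GFP response above 150% of the DMSO level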). To be noted: S. cerevisiae CIT2-GFP strain, flow cytometry, 3 h, at 10 µM, stronger effect = higher value.
[12] abbreviates: measured here: daughter cell gate.
Setting [13] is: measured here: mother cell gate.

For some of these results: Potency and affinity values are given separately. Active and inactive are the calls of the source.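 How the source made its calls, unless noted: active means fitted half-maximal concentration within 10 nM to 100 µM, steepness 0.5 to 2, significant signal drop, low assay interference; inactive means the rest.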

GTPase HRas (Homo sapiens), sequence (P01112 whole entry, looked up): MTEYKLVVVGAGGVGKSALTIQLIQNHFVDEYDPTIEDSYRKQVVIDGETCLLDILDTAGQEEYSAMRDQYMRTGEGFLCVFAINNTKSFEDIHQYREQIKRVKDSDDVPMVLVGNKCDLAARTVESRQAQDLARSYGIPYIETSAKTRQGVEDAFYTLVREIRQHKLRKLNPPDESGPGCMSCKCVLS
Cell division control protein 42 homolog (Homo sapiens), sequence (P60953 whole entry, looked up): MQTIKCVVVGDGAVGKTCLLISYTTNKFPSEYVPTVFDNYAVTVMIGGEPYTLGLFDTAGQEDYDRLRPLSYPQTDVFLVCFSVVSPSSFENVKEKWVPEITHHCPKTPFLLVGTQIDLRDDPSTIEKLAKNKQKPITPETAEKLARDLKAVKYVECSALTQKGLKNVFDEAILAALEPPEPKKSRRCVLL

On to `O=[N+]([O-])c1ccccc1/C=C/C=N/n1c(-c2ccco2)n[nH]c1=S`, for which the compound was called inactive in [1], in assay [4] and in assay [6]. Further, in assay [2], the fluorescence, percent of control (lower = inhibition) worked out at 28.1%. Besides, the GTP binding, percent of control in assay [3] stood at 72.9%. For the same compound, the GTP binding signal, raw median fluorescence (lower = inhibition) (MCF (arbitrary fluorescence units)) in [5] stood at 221.
In the case of `COc1ccc(-c2nn3c(-c4ccccn4)nnc3s2)cc1OC`, the outcome in assay [1], in assay [4] and in assay [6] was inactive. Further, in [2], the fluorescence, percent of control (lower = inhibition) amounted to 43%. The GTP binding, percent of control in assay [3] was found to be 52.9%. Besides, the GTP binding signal, raw median fluorescence (lower = inhibition) (MCF (arbitrary fluorescence units)) in assay [5] came out at 137.
Turning to `Cc1cc(C(=O)NNC(=S)NC(C)c2ccccc2)c2ccccc2n1` (stereo not drawn), the compound was classed as inactive in assay [1], in assay [4] and in assay [6]. The fluorescence, percent of control (lower = inhibition) in assay [2] was found to be 95.6%. The GTP binding, percent of control in assay [3] worked out at 177%. The GTP binding signal, raw median fluorescence (lower = inhibition) (MCF (arbitrary fluorescence units)) in assay [5] came out at 197.
`COc1ccc(C(=O)Nc2cc(Cl)ccc2C(=O)O)cc1`: the call in assay [1], in [4] and in assay [6] was inactive. This compound also displayed a fluorescence, percent of control (lower = inhibition) in assay [2] of 30.8%. The same compound showed a GTP binding, percent of control in assay [3] of 75.6%. In assay [5], this compound returned a GTP binding signal, raw median fluorescence (lower = inhibition) (MCF (arbitrary fluorescence units)) of 272.
As to `Cc1ccc2c(c1)c1nnc(SCC(=O)Nc3cccc(Cl)c3C)nc1n2CC(=O)O`, the compound was classed as inactive in assay [1], in assay [4] and in assay [6]. In addition, the fluorescence, percent of control (lower = inhibition) in [2] amounted to 35.2%. This compound also registered a GTP binding, percent of control in [3] of 80.1%. This compound also displayed a GTP binding signal, raw median fluorescence (lower = inhibition) (MCF (arbitrary fluorescence units)) in assay [5] of 245.
As for `O=c1/c(=C/c2ccc(CNS(=O)(=O)c3ccccc3)o2)sc2n1CCN=2`, the outcome in [1], in assay [4] and in assay [6] was inactive. The compound also came in with a fluorescence, percent of control (lower = inhibition) in assay [2] of 29%. The compound further gave a GTP binding, percent of control in assay [3] of 63.2%. Also, the GTP binding signal, raw median fluorescence (lower = inhibition) (MCF (arbitrary fluorescence units)) in assay [5] amounted to 119.
As for `COc1cc(Cl)c(C)cc1NCc1sc(C(=O)O)cc1C`, the call in assay [1], in assay [4] and in [6] was inactive. Further, the fluorescence, percent of control (lower = inhibition) in assay [2] worked out at 58.6%. Also, in assay [3], the GTP binding, percent of control was 82%. In assay [5], this compound had a GTP binding signal, raw median fluorescence (lower = inhibition) (MCF (arbitrary fluorescence units)) of 29.9.
Turning to `COc1ccc2c3c(cccc13)C(=O)N(O)C2=O`, the compound was called inactive in [1], in assay [4] and in [6]. In [2], this compound yielded a fluorescence, percent of control (lower = inhibition) of 30.1%. In addition, the GTP binding, percent of control in assay [3] was 69.8%. In addition, in assay [5], the GTP binding signal, raw median fluorescence (lower = inhibition) (MCF (arbitrary fluorescence units)) was found to be 145.
`Cn1c(=O)c2c(nc(N/N=C/c3ccco3)n2C)n(C)c1=O`: the result in assay [1], in [4] and in assay [6] was inactive. In [2], this compound gave a fluorescence, percent of control (lower = inhibition) of 31.1%. In assay [3], the GTP binding, percent of control was 69.2%. In addition, in assay [5], the GTP binding signal, raw median fluorescence (lower = inhibition) (MCF (arbitrary fluorescence units)) came to 165.
Consider `COc1ccc(C(=O)Nc2nc3ccccc3[nH]2)cc1S(=O)(=O)N1CCOCC1`, for which the compound was classed as inactive in assay [1], in assay [4] and in assay [6]. This compound also returned a fluorescence, percent of control (lower = inhibition) in assay [2] of 32.9%. In assay [3], this compound had a GTP binding, percent of control of 73.9%. For the same compound, the GTP binding signal, raw median fluorescence (lower = inhibition) (MCF (arbitrary fluorescence units)) in assay [5] was found to be 197.
In the case of `CCOC(=O)c1cc(C(=O)OCC)c(=O)[nH]c1N1CCCC1`, the call in assay [1], in assay [4] and in [6] was inactive. In assay [2], the fluorescence, percent of control (lower = inhibition) is 31.6%. The GTP binding, percent of control in [3] came to 72.4%. The same compound registered a GTP binding signal, raw median fluorescence (lower = inhibition) (MCF (arbitrary fluorescence units)) in [5] of 262.
As for `Cc1cccc(-n2nc(CC#N)c(C#N)c2N)c1`, the outcome in assay [1], in assay [4] and in assay [6] was inactive. The fluorescence, percent of control (lower = inhibition) in assay [2] is 33.5%. The same compound came in with a GTP binding, percent of control in assay [3] of 74.8%.
On to `COC(=O)c1ccc2nc(Nc3nc4c(F)cc(F)cc4s3)sc2c1`, for which the call in assay [1], in assay [4] and in assay [6] was inactive. In addition, in assay [2], the fluorescence, percent of control (lower = inhibition) was 33.7%. Besides, in assay [3], the GTP binding, percent of control is 85.9%. In assay [5], the GTP binding signal, raw median fluorescence (lower = inhibition) (MCF (arbitrary fluorescence units)) was 286. Moreover, the GFP response vs DMSO in [7] is 98.2% (inactive); in assay [7] (setting [12]) it was 97.3%; in assay [7] (setting [13]), 98.3%; in assay [9] it was 101% (inactive). Moreover, the GFP response relative to DMSO in [8] is 91.2% (inactive); in assay [8] (measured here: daughter cell gate response), 90.4%; in [8] (measured here: mother cell gate response), 93%. Moreover, the GFP response, % of DMSO in [10] is 102% (inactive); in assay [11], 99.7% (inactive); in assay [11] (setting [12]), 98.4%; in [11] (setting [13]), 98.7%.

(Values after PubChem BioAssay.)
